AMA1-RON2 inh – disrupts binding of P. falciparum AMA1 to RON2; Potency, µM (series often up to 58.2 µM), inactives show at the top dose activity change, negative = inhibition, actives largely listed as inhibitors; AlphaScreen AMA1-biotinylated RON2 peptide binding; 360,000 tested, 0.2% active;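 also: 0% = vehicle wells and -100% = peptide control; nearly all actives have a fitted effect of over 45% in size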
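AMA1 (3D7) with his tag at 25 nM final met compounds first, then biotinylated RON2 peptide at 25 nM; detection used donor plus acceptor beads, 10 µg/mL apiece, read by AlphaScreen after 30 min at room temperature.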
AmpC no deterg – blocks E. coli AmpC beta-lactamase in detergent-free assay. Potency, µM (doses to about 57.1 µM), without a hit: top-dose activity change, negative = inhibition, most hits filed as inhibitors. 330,000 tested, 0.52% active. AmpC nitrocefin hydrolysis, absorbance 480 nm, 0.0001% Triton;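 also: plate controls were no compound for no effect and no enzyme for full effect; nearly all actives have a fitted effect of over 20% in size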
Target sequence (P00811 whole entry, looked up): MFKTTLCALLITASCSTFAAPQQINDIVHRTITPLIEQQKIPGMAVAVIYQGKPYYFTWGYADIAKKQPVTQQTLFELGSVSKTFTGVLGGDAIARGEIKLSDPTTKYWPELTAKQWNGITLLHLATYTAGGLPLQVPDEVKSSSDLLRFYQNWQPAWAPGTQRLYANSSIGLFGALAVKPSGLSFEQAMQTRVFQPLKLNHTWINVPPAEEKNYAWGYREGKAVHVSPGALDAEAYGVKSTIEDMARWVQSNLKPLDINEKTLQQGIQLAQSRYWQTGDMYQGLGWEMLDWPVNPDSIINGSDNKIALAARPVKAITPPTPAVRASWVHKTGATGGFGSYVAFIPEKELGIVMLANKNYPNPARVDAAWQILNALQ
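20 mM phosphate pH 7.0 + 0.01% (detergent screen) or 0.0001% Triton X-100; 5.3 nM AmpC reagent; cpd preinc 15 min RT; nitrocefin (800 uM stock) to start; A480 q20 s × 4 min; Activity was normalised to no-enzyme and no-compound control wells.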
AmpC inh detg – blocks E. coli AmpC beta-lactamase in detergent assay; AmpC hydrolysis of nitrocefin, absorbance 480 nm, 0.01% Triton; Potency, µM (top dose mostly 114 µM), for the others: top-dose activity change, negative = inhibition, hits mostly inhibitors; AID 485294; 370,000 tested, 0.041% active;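 also: 0% = no-compound wells and -100% = no-enzyme wells; nearly all actives have a fitted effect of over 25% in size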
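AmpC (5.3 nM in the dispensed reagent) in 20 mM phosphate pH 7.0 with 0.01% (detergent screen) or 0.0001% Triton X-100 was preincubated with compounds for 15 min at room temperature. Nitrocefin was then added from an 800 uM solution, and hydrolysis was followed at 480 nm.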
FMDV inh – foot and mouth disease virus antiviral activity; 410,000 tested, 1.2% active; FMDV antiviral cell-based qHTS; AID 1159524; Potency, µM (top dose mostly 57.9 µM), for the others: top-dose activity change, negative = inhibition, hits mostly inhibitors; calls by dose curve; tested in HEK293T cells; also: read-out not given here; nearly all actives have a fitted effect of over 45% in size
Sm TGR inh – inhibitors of Schistosoma mansoni thioredoxin glutathione reductase | Q962Y6 | purified TGR, DTNB reduction, TNB absorbance 405 nm | Potency, µM (series often up to 114 µM), without a hit: top-dose activity change, negative = inhibition, hits mostly inhibitors | 360,000 tested, 3% active; also: nearly all actives have a fitted effect of over 60% in size
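First, TGR (20 nM dispensed) and NADPH were mixed with compound. Second, a 15 min room-temperature incubation followed. Third, further NADPH and then DTNB were added to start the reaction. Finally, TNB absorbance was monitored kinetically.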
Numbers without * were called inactive; ? = inconclusive; . = no result given. This is a sample that favours compounds with a hit; in the whole collection about 4.1% have one here. Unless noted, calls follow the shape of the dose curve; as a rule, active = well fitted curve in the direction sought with a large enough effect; inconclusive = small, poorly fitted or top-dose-only effect, or another doubt; inactive = no such curve, though single readings can be large; an effect the other way counts as inactive or inconclusive. Unless noted, % is scaled to controls: 0 for no effect and ±100 for the full control effect; potency is read from the fitted curve at half-maximal effect.

SMILES	AMA1-RON2 inh	AmpC no deterg	AmpC inh detg	FMDV inh	Sm TGR inh
Cn1c(N)c(C(=O)COC(=O)c2cc(-c3ccco3)nc3ccccc23)c(=O)n(Cc2ccccc2)c1=O	.	?	-9%	.	8.9µM*
Cc1ccccc1CN1c2ccccc2-c2nc(SCC(=O)NCCc3ccccc3)ncc2S1(=O)=O	.	.	-7%	1%	-3%
CC1(C)Cc2noc(N)c2C(C)(C)N1O	1%	-10%	-7%	25%	2.8µM*
O=C1NC(=O)C(=Cc2cc3c(cc2[N+](=O)[O-])OCO3)C(=O)N1	-11%	?	50µM*	-4%	?
O=Cc1coc2c(ccc3ccccc32)c1=O	.	-45%	-10%	.	28µM*
CCCn1c(=S)[nH]c2cc(C(=O)N3CCN(C(=O)OCC)CC3)ccc2c1=O	34%	56%	2%	-18%	-4%
C/C=C/C=C/C(=O)Nc1nccs1	-1%	-6%	-6%	49%	35µM*
CN(CCCC1CCCC1)C(=O)CC1C(=O)NCCN1Cc1ccc(F)cc1 (stereo not drawn)	15%	172%	?	0%	28µM*
O=c1c2ccccc2nc(COc2ccccc2)n1/N=C/c1ccc(O)c(O)c1	35%	3.5µM*	9%	-2%	-6%
O=C1c2ccccc2S(=O)(=O)c2cc(N3CCN(C(=O)c4ccccc4)CC3)ccc21	15%	.	.	40µM*	.
Cc1ccc(N(C)C(=O)C2CCCN(c3ncnc4c3nc3n4CCCCC3)C2)cc1C (stereo not drawn)	.	.	0%	?	-2%
O=C(CNC(=O)c1ccccc1F)OCc1nc2ccccc2s1	4%	-47%	-12%	61%	2%
Cc1onc(-c2c(Cl)cccc2Cl)c1C(=O)NC1C(=O)N2C1SC(C)(C)C2C(=O)O (stereo not drawn)	24%	?	?	-6%	-11%
COCc1c(C(=O)NC2CCCC2)cnn1-c1nccc(-c2cccs2)n1	.	.	.	20%	.
O=C(NC1CCCCC1)c1ccc2c(c1)N(Cc1ccc(Cl)cc1)C(=O)c1ccccc1S2(=O)=O	.	.	18%	-8%	11%
CCOc1ccccc1N1CCN(C2=C(NS(=O)(=O)c3cccs3)C(=O)c3ccccc3C2=O)CC1	10µM*	-13%	?	-9%	45%
Cc1ccc(C)c(S(=O)(=O)N2CCN(Cc3cc4c(cc3O)OCO4)CC2)c1	?	-26%	0%	-11%	0.63µM*
O=C(CSc1nc2ccccc2n1Cc1ccccc1Cl)NCc1ccccc1	.	.	8%	0%	-18%
COCCN(CCOC)Cc1c(O)ccc2c1O/C(=C\c1ccc(C)o1)C2=O	-2%	-12%	-12%	36%	1.8µM*
Cc1ccccc1C(=O)Oc1ccccc1C(=O)N1CCOCC1	-1%	-13%	?	-12%	3%
O=C(Cc1ccccc1)Nc1sc2c(c1C(=O)Nc1ccccc1Cl)CCCC2	.	.	-6%	-8%	-2%
Cc1sc2ncnc(N3CCC(C(=O)Nc4ccccc4C(C)(C)C)CC3)c2c1C	4%	56%	?	25µM*	0%
CC(=O)Nc1ccc(S(=O)(=O)N(C)CC(=O)OCC(=O)N2CCN(C(=O)c3ccco3)CC2)cc1	-19%	-11%	-9%	0%	50µM*
COc1nc(Cl)cn(-c2ccc(C)cc2)c1=O	11%	-10%	-3%	-4%	3%
CC(C)Sc1nc(SCC(=O)O)c2c3c(sc2n1)COC(C)(C)C3	-2%	-43%	10%	35%	-1%
CCOc1cc(/C=C2\C(=O)N(CCc3ccc(OC)c(OC)c3)C(C)=C2C(=O)OC)ccc1O	-16%	38%	?	20µM*	20µM*
COc1ccc(OC)c(NC(=O)c2c(NCc3ccc(N(C)C)cc3)sc3c2CCCC3)c1	.	.	7%	0%	22µM*
C[C@@H](OC(=O)c1[nH]cnc1C(=O)NCc1ccc(CNC(=O)OC(C)(C)C)cc1)c1ccccc1	94%	88%	.	32µM*	.
COc1ccccc1C(=O)OCc1cc(=O)n2nc(C3CC3)sc2n1	.	.	3%	32%	21%
O=c1cc(CO)oc(C(Nc2ccccn2)c2ccsc2)c1O (stereo not drawn)	.	-15%	2%	.	11µM*

Source: PubChem BioAssay (National Center for Advancing Translational Sciences (NCATS))
